Measured values taken from PubChem BioAssay (NCI).
Several values for one entry are separate records, joined by “and”; a condition that tells them apart may be missing. Equal values may be shown once. The panel holds about 79,000 compounds, 15% with a hit somewhere; the sample as a whole holds those more often. A number with no mark means an inactive call. Activity calls are given as the source filed them. No stated cut-off is given here; in the data, active means growth inhibition above about 70%; inactive means the rest.

Assay: NCI Yeast Anticancer Drug Screen. Data for the bub3 strain (AID 167)
Conditions: S. cerevisiae bub3 mutant strain, stronger effect = higher value
Description: Growth inhibition of yeast strains with defined genetic alterations is measured as a screen for potential anti-cancer activity. Selected strains with alterations in DNA damage repair or cell cycle control were exposed to compounds and growth inhibition was measured relative to vehicle treated controls. The strain used in this assay is bub3

[1] = at 5.0 µM (retest, dose inferred, filed as 0.5)
[2] = at 50.0 µM (retest, dose inferred, filed as 5.0)

## Oc1ccc(Cc2ccc(Cl)cc2)c(O)c1
[1]
  growth inhibition: -2%
[2]
  growth inhibition: 99% (active)

## N=C1C(=N)c2ccccc2-c2ccccc21
[1]
  growth inhibition: 11%
[2]
  growth inhibition: 99% (active)
At 50.0 µM
  growth inhibition: 89.6% (active)

## c1ccc(C2NCCNC2c2ccccc2)cc1 (stereo not given)
[1]
  growth inhibition: 4%
[2]
  growth inhibition: 5%
At 50.0 µM
  growth inhibition: 55.3%

## CC(C)=C1C=C2CC[C@@H]3[C@](C)(CCC[C@@]3(C)C(=O)O)[C@H]2CC1
[1]
  growth inhibition: -1%
[2]
  growth inhibition: 94% (active)
At 50.0 µM
  growth inhibition: 85.8% (active)

## O=C(c1ccccc1)N(CCCl)C(=O)N(CCCl)C(=O)c1ccccc1
[1]
  growth inhibition: 23%
[2]
  growth inhibition: 64%

## O=C(Nc1ccc(Cl)c(Cl)c1)Nc1ccccc1O
[1]
  growth inhibition: 46%
[2]
  growth inhibition: 78% (active)
At 50.0 µM
  growth inhibition: 64%

## O=C(Nc1ccc(Cl)c(Cl)c1)OCc1ccco1
[1]
  growth inhibition: 41%
[2]
  growth inhibition: 81% (active)
At 50.0 µM
  growth inhibition: 93.1% (active)

## C=C1C(=O)OC2CC1C(OC(=O)/C=C/c1ccccc1)C/C(C)=C/CC/C(C)=C/CCC2(C)O (stereo not given)
[1]
  growth inhibition: 88% (active)
[2]
  growth inhibition: 95% (active)
At 50.0 µM
  growth inhibition: 80% (active)

## Fc1ccc(NCCS)cc1
[1]
  growth inhibition: 10%
[2]
  growth inhibition: 93% (active)
At 50.0 µM
  growth inhibition: 86.9% (active)

## O=Nc1ccc2ccccc2c1O
[1]
  growth inhibition: 3%
[2]
  growth inhibition: 93% (active)
At 50.0 µM
  growth inhibition: 89.5% (active)

## c1ccc(-c2cc3cc4ccccc4cn3c2)cc1
[1]
  growth inhibition: 53%
[2]
  growth inhibition: 97% (active)
At 50.0 µM
  growth inhibition: 86.3% (active)

## CCCOC(=O)c1nc(N(CC2CCCCC2)C(=O)NC)sc1/N=C/c1ccccc1
[1]
  growth inhibition: 77% (active)
[2]
  growth inhibition: 92% (active)
At 50.0 µM
  growth inhibition: 10.8%

## NC(CS/C(Cl)=C/Cl)C(=O)O (stereo not given)
[1]
  growth inhibition: 19%
[2]
  growth inhibition: 94% (active)
At 50.0 µM
  growth inhibition: 89.4% (active)

## O=C(CCCCCCCCC(=O)NCC1(c2ccccc2)CCN(Cc2ccccc2)CC1)NCC1(c2ccccc2)CCN(Cc2ccccc2)CC1
At 50.0 µM
  growth inhibition: 10.4% and 3.6%

## CC/C(=N/NC(N)=O)C1=CCCCC1
At 50.0 µM
  growth inhibition: -15.2% and -9.7%

## CSCCC(N)C(=O)NCC(=O)O (stereo not given)
At 50.0 µM
  growth inhibition: -16.1% and -12%
